Several values for one entry are separate records, joined by “and”; a condition that tells them apart may be missing. Equal values may be shown once. Results filed as inconclusive are left out. Where a call stands in place of a potency, no number is given. A structure can be active in one record and inactive in another. Activity calls are given as the source filed them. Calls come from the whole dose curve.
assay: p53 small molecule agonists, cell-based qHTS assay with human liver microsomes: qHTS cell viability counter screen (AID 1963579); settings: p53RE-bla HCT-116 viability, ATP luminescence, 16 h, HLM; series mostly up to 66 µM; note: nearly all actives have a fitted effect of over 45% in size
From the text: National Center for Advancing Translational Sciences [NCATS]
Division of Preclinical Innovation [DPI]
U.S. Environmental Protection Agency [EPA]
National Institutes of Environmental Health Sciences [NIEHS]
National Toxicology Program [NTP]
U.S. Food and Drug Administration [FDA]
p53, a tumor suppressor protein, is activated following cellular insult, including DNA damage and other cellular stresses. The activation of p53 regulates cell fate by inducing DNA repair, cell cycle arrest, apoptosis, or cellular senescence. The activation of p53, therefore, is a good indicator of DNA damage and other cellular stresses. […] The activation of the reporter gene under culture conditions can be detected by fluorescence intensity. This cell line was used to screen the Tox21 10K compound library in the condition of presence of human liver microsomes and to identify agonists that activate the p53 signaling pathway after in vitro metabolic activation (Ooka et al., Archive of Toxicology 96:1975-1987, 2022).
Tox21 Assay Protocol Summary:
The p53RE-bla cells were dispensed at 4,000cells/3ul/well in 1536-well black-clear bottom plates. After the assay plates were incubated at 37 C, 5% CO2 incubator for 5 hours, 23 nL of compounds dissolved in DMSO, positive controls or DMSO only was transferred to the assay plate. Following compound addition, 3 uL of human liver microsomes (XenoTech, Kansas City, KS) at final concentration of 0.5 mg/mL and 1uL of B-Nicotinamide adenine dinucleotide 2'-phosphate (NADPH) at final concentration of 0.5 mg/mL were transferred to the assay plate. The plates were incubated at 37 C for 16 hours. 1 uL of LiveBLAzer detection mixture was added to each well and the plates were incubated at room temperature in the dark for 2 h. Fluorescence intensity at 460 and 530 nm emission and 405 nm excitation were measured by an Envision plate reader. For cell viability readout that measures cytotoxicity, 4 ul/well of CellTiter-Glo reagent was added into the assay plates using a Flying Reagent Dispenser. After 30 min incubation at room temperature, the luminescence intensity in the plates was measured using a ViewLux plate reader.
Potency is the fitted concentration of half-maximal effect.

Q: Which Potency does the source give for `Cc1nn(-c2cc(NS(C)(=O)=O)c(Cl)cc2Cl)c(=O)n1C(F)F` here?
A: The Potency was “inactive”.

Q: For `CCCCOCCOP(=O)(OCCOCCCC)OCCOCCCC`, which Potency is on record?
A: Its Potency is “inactive”.

Q: With `CCCCCCCCCCCCCl` as the compound, how does the Potency read?
A: The Potency was “inactive”.

Q: For `Nc1c(Cl)cc([N+](=O)[O-])cc1Cl`, which Potency is on record?
A: The Potency was “inactive”.

Q: For `COCCl`, which Potency is on record?
A: The Potency was “inactive”.

Q: Which Potency does the source give for `C/C(=N\NC(=O)Nc1cc(F)cc(F)c1)c1ncccc1C(=O)O` here?
A: Its Potency is “inactive”.

Q: Which Potency does the source give for `CS(=O)(=O)NC(=O)c1cc(Oc2ccc(C(F)(F)F)cc2Cl)ccc1[N+](=O)[O-]` here?
A: Its Potency is “inactive”.

Q: For `CN(CCCC(=O)c1cccnc1)N=O`, which Potency is on record?
A: The Potency was “inactive”.

Q: Which Potency does the source give for `C[C@]12CC[C@H]3[C@@H](CCC4=CC(=O)CC[C@@H]43)[C@@H]1CC[C@@H]2O` here?
A: Its Potency is “inactive”.

Q: With `CCC[CH2][Sn]([Cl])([CH2]CCC)[CH2]CCC` as the compound, how does the Potency read?
A: The Potency was 6.48 µM (active) and 5.76 µM (active).

Q: Which Potency does the source give for `ClCCOCOCCCl` here?
A: Its Potency is “inactive”.

Q: With `C#CCOC(C(=O)OCCN(C)C)(c1ccccc1)c1ccccc1` as the compound, how does the Potency read?
A: Its Potency is “inactive”.

Q: For `COc1ccc(C=O)cc1OC`, which Potency is on record?
A: The Potency was “inactive”.

Q: With `CCCCCCCCOC(=O)c1ccc(C(=O)OCCCCCCCC)c(C(=O)OCCCCCCCC)c1` as the compound, how does the Potency read?
A: The Potency was “inactive”.

Q: Which Potency does the source give for `Cc1cccc(C)c1N` here?
A: The Potency was “inactive”.

Q: With `OCc1ccco1` as the compound, how does the Potency read?
A: Its Potency is “inactive”.

Q: For `CCCC(C)(COC(N)=O)COC(N)=O`, which Potency is on record?
A: Its Potency is “inactive”.

Q: For `O=S(=O)(c1ccc(Cl)cc1)c1cc(Cl)c(Cl)cc1Cl`, which Potency is on record?
A: The Potency was “inactive”.

Q: For `CCCN(CCC)c1c([N+](=O)[O-])cc(C(C)C)cc1[N+](=O)[O-]`, which Potency is on record?
A: Its Potency is “inactive”.

Q: Which Potency does the source give for `CC(C)(O)C(=O)Nc1ccc([N+](=O)[O-])c(C(F)(F)F)c1` here?
A: Its Potency is “inactive”.

Q: With `C=CC(=O)NC(C)(C)CC(C)=O` as the compound, how does the Potency read?
A: The Potency was “inactive”.

Q: For `CCOP(=S)(OCC)O/N=C(\C#N)c1ccccc1`, which Potency is on record?
A: The Potency was “inactive”.

Q: For `Cc1cc(-c2ccc(N)c(C)c2)ccc1N`, which Potency is on record?
A: Its Potency is “inactive and 4.07 µM (active)”.

Q: With `NC(=O)CN1CCCC1=O` as the compound, how does the Potency read?
A: Its Potency is “inactive”.

Q: Which Potency does the source give for `COc1nc(C)nc(NC(=O)NS(=O)(=O)c2ccccc2Cl)n1` here?
A: The Potency was “inactive”.

Q: Which Potency does the source give for `CCCC[N+]1(C)CCCC1` here?
A: Its Potency is “inactive”.

Q: With `N#Cc1ccc(O)cc1` as the compound, how does the Potency read?
A: Its Potency is “inactive”.

Q: For `CC(O)CN(CC(C)O)CC(C)O` (stereo not given), which Potency is on record?
A: The Potency was “inactive”.

Q: Which Potency does the source give for `C[C@]12CCC(=O)C[C@@H]1CC[C@@H]1[C@@H]2CC[C@]2(C)[C@@H](O)CC[C@@H]12` here?
A: Its Potency is 35.9 µM (active) and inactive.

Q: Which Potency does the source give for `Oc1ccccc1Cl` here?
A: Its Potency is “inactive”.

Q: With `ClC1=C(Cl)C2(Cl)C3C(Cl)C(Cl)CC3C1(Cl)C2(Cl)Cl` (stereo not given) as the compound, how does the Potency read?
A: The Potency was “inactive”.

Q: Which Potency does the source give for `N#CC(Br)Br` here?
A: The Potency was “inactive”.

Q: With `CCCCCCCCCCCCCCn1cc[n+](C)c1` as the compound, how does the Potency read?
A: The Potency was 40.9 µM (active) and 40.3 µM (active) and inactive.

Q: Which Potency does the source give for `COC[C@H](C)N(C(=O)CCl)c1c(C)csc1C` here?
A: The Potency was “inactive”.

Q: Which Potency does the source give for `N#CCC#N` here?
A: Its Potency is “inactive”.

Q: With `CCCCCCCCCBr` as the compound, how does the Potency read?
A: The Potency was “inactive”.

Q: With `CC(C)CCCCCCOC(=O)c1ccccc1C(=O)OCCCCCCC(C)C` as the compound, how does the Potency read?
A: Its Potency is “inactive”.

Q: For `O=C1CCCN1`, which Potency is on record?
A: Its Potency is “inactive”.

Q: With `ClCc1ccccc1` as the compound, how does the Potency read?
A: The Potency was “inactive”.

Q: Which Potency does the source give for `CCN(CC)CCO` here?
A: The Potency was “inactive”.
